Reference: PubChem BioAssay AID488969 (Vanderbilt High Throughput Screening Facility, 2010)
The full ranking holds about 110,000 compounds; the median of “z-score” is about -0.1, and the highest 2% start at about 2. Many of the other results were omitted from the sample, so the highest values are more common in it than they were. Activity calls are given as the source filed them.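 The calls were made as follows: active = z-score in the third read window above 3 or below -3; inactive = the rest.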

biological target: Metabotropic glutamate receptor 8 (Rattus norvegicus) (UniProt P70579); test: rat mGluR8 modulators via GIRK flux, primary screen, cell-based, thallium flux, HTS (AID 488969); conditions: HEK293 rat mGluR8, GIRK (G protein-gated inwardly rectifying potassium channel) thallium flux, FluoZin2; at 10 µM; stronger effect = higher value; submaximal glutamate (EC20) added with thallium
Sequence (P70579 whole entry, looked up): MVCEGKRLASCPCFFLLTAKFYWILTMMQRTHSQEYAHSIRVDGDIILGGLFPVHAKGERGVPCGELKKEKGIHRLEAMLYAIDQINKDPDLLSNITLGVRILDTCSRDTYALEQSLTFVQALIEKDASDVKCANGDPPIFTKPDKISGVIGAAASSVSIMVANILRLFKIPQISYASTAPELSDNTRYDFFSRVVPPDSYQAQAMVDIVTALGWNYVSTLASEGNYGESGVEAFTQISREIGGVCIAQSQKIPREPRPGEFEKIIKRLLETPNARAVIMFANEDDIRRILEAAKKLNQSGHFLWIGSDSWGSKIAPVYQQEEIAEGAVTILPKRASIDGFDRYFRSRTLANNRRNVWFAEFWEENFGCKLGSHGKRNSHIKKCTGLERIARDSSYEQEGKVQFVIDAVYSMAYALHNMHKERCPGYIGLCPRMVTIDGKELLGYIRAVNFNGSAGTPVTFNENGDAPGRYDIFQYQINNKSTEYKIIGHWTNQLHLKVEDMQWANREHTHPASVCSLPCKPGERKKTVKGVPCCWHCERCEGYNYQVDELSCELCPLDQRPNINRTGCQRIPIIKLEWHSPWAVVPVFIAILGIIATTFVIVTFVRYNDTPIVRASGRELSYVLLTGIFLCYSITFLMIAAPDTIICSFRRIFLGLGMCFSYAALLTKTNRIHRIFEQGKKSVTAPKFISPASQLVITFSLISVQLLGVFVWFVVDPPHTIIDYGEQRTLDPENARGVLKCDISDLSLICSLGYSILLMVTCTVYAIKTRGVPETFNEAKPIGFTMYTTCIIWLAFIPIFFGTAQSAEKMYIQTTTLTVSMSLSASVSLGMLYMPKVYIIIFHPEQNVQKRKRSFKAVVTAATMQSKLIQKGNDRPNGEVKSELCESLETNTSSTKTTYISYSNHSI

SMILES | z-score
Cc1ccc(C2CC2C(=O)NNC(=S)Nc2ccc(Cl)cc2)cc1 (centres undefined) | 4.55 (active)
CC(=O)c1ccc(NC(=O)C2CCCN2S(=O)(=O)c2cccc3cccnc23)cc1 (centres undefined) | -0.24
CCCC(=O)O[C@@H]1C[C@@H](C)N(C(=O)c2ccccc2)c2ccc(C)cc21 | -0.411
CCNC(=S)N/N=C/c1c(Cl)cccc1Cl | 5.15 (active)
CC(C)C(=O)NC(C)C(c1cccs1)N1CCN(C)CC1 (centres undefined) | 0.199
CCCCOC(=O)CSc1n[nH]c(=O)[nH]c1=O | -0.957
Cc1cc(NC(=O)COC(=O)c2cccc(OCc3ccccc3)c2)no1 | 0.388
CCCn1c(SCC(=O)N2N=C3/C(=C/c4ccc(OC)cc4)CCCC3C2c2ccc(OC)cc2)n[nH]c1=O (centres undefined) | -0.0176
O=C(Nc1ccc2oc(=O)ccc2c1)c1cc2ccccc2o1 | -1.25
COCCSc1ccccc1C(=O)NCc1ccco1 | 0.383
COc1ccc(N=C2SC(C(N)=O)CC(=O)N2CCc2ccc(OC)c(OC)c2)cc1 (centres undefined) | -0.154
CCOc1cccc(-c2cc(-c3n[nH]c(=S)n3CC)c3ccccc3n2)c1 | 2.09
CCn1c(=S)[nH]c2nc3c(cc2c1=O)CCCC3 | 2.31
Cc1nn(C(C)C(=O)N2CCCCC2)c(=O)c2c1sc1ccccc12 (centres undefined) | -0.115
Cc1noc(C)c1S(=O)(=O)N1CCN(c2ccccc2)CC1 | -0.073
Cc1ccc(NC(=O)c2cc(N3C(=O)C=CC3=O)ccc2Cl)cc1C | -0.0892
Cc1ccccc1-n1c(O)c(/C=N/N2CCCCC2c2cccnc2)c(=O)[nH]c1=O (centres undefined) | -0.187
CCCCNC(=O)/C(C#N)=C/c1ccc(-c2ccc(S(=O)(=O)N3CCOCC3)cc2)o1 | 0.164
COc1ccc(CCNC(=O)c2nc3ncccn3n2)cc1OC | 0.169
CCOc1ccc(-c2nnn(CC(=O)c3cc(OC)ccc3OC)n2)cc1 | 1.52
CCn1nc(NC(=O)c2ccccn2)c2cc3cc(C)ccc3nc21 | -0.417
CCN(CC)C(=O)c1cc2cc(Br)ccc2oc1=O | 0.312
O=C(NN1CCOCC1)c1cc(-c2ccc(Br)cc2)nc2ccccc12 | 2.02
N#CC1(Cc2ccccc2)c2ccccc2C=CN1C(=O)c1ccccc1 (centres undefined) | -0.211
Cc1ccc(CCSc2ccc(C(C)C)cc2)cn1 | -0.399

SMILES | z-score
CCCCn1c(-c2csc(C(C)C)c2)n[nH]c1=S | 6.36 (active)
O=C(NC(=S)N1CCCc2ccccc21)c1ccc(Cl)cc1 | 15.6 (active)
Cc1ccccc1NC(=S)NCc1cccn1C | -0.488
CCCN(CCC)C(=S)NC(=O)c1ccc(Cl)cc1Cl | 14.4 (active)
COc1ccc(S(=O)(=O)NNC(=O)c2cc3c4ccccc4n(C)c3s2)cc1 | -0.127
O=C(CN1CCN(Cc2ccccc2)CC1)N=Nc1c(O)[nH]c2ccccc12 | -0.328
Cc1ccc(CNC(=O)C(Cc2ccccc2)NS(=O)(=O)c2cccs2)cc1 (centres undefined) | -0.105
CC(=O)Nc1ccc(N(C(=O)Cc2c[nH]c3ccccc23)C(C(=O)NC2CCCCC2)c2ccco2)cc1 (centres undefined) | 1.17
CCN(CC)C(=O)Cn1nc(C)c2ccccc2c1=O | -0.346
S=C(NC1CCCCC1)N(CCc1nc2ccccc2[nH]1)C1CCCC1 | -1.02
COc1ccc2cc3cc(C(=O)NC(C)C)oc3nc2c1 | 0.629
COc1ccc(/C=N/NC(=S)Nc2ccccc2)cc1COc1ccc(F)cc1F | -0.047
O=C(Nc1ccc(Br)cc1F)C1CCCO1 (centres undefined) | -0.0425
COc1ccc(NC2=CC(c3ccc(OC)c(OC)c3)N(c3ccc(OC)cc3)C2=O)cc1 (centres undefined) | -0.044
CCC(=C(c1ccc(OC)cc1)c1ccc(OC)cc1)c1cn(CC(O)CN2CCN(C)CC2)c2ccccc12 (centres undefined) | 2.63
C/C(CCC12CC3CC(CC(C3)C1)C2)=N\NC(N)=S | -0.636
CCOC(=O)c1[nH]c(C)c(C(=O)NC2CCCCCC2)c1C | 0.781
CCNC(=O)CN(CCc1ccccc1)S(=O)(=O)c1ccc(OC)cc1 | -0.329
COc1ccc(-c2nsc3c(SCC(=O)Nc4cc(C)ccc4C)ncnc23)cc1 | 0.00156
CCCn1nnnc1NCc1ccc(N2CCCC2)cc1 | -0.208
CCOC(=O)N1CCC(N2C(=O)c3ccccc3C2Nc2ccccc2C)CC1 (centres undefined) | 2.74
CCCCn1c(NC(=S)Nc2ccccc2)nc2ccccc21 | 2.55
O=C(c1cccc(F)c1)N1CCc2ccccc21 | -0.134
O=C(CN1C(=O)c2ccccc2C1=O)N1CCN(c2nnc(-c3ccccc3)c3ccccc23)CC1 | 0.179
CC(C)OC(=O)c1ccc(N2C(=O)C3CC=CCC3C2=O)cc1 (centres undefined) | 0.0622

SMILES | z-score
CC(C)(C)Nc1nc(NN)nc(NC(C)(C)C)n1 | -0.766
Cc1sc2ncnc(SCC(=O)c3ccc(Cl)s3)c2c1C | 1.06
CCCCOC(=O)c1ccc(NC(=O)c2nn(C)cc2Br)cc1 | -0.112
Cn1cccc1Cc1nnc(SCC(=O)N2CCN(c3ccccc3)CC2)n1-c1ccc(F)cc1 | -0.223
CCS(=O)(=O)NCCc1csc(-c2ccccc2)n1 | -0.276
CCCCNC(=S)Nc1ccc([N+](=O)[O-])cc1 | 2
COCCN=c1scc(-c2cccs2)n1/N=C/c1ccc(O)c(O)c1O | 2.93
Cc1ccc(OCC(=O)N/N=C/c2cccn2C)cc1 | 1.01
CCCNC(=S)Nc1ccc(Cl)cc1C | -0.142
CCOC(=O)Nc1cc(C)ccc1OC | 0.0736
C=CCn1c(=S)[nH]c2sc3c(c2c1=O)CCC3 | 10.9 (active)
Cc1ccccc1Cn1cc(NC(=O)c2nc3ncccn3n2)cn1 | 2.77
CC(C)Oc1ccc(/C(O)=C2/C(=O)C(=O)N(CCCn3ccnc3)C2c2cccnc2)cc1 (centres undefined) | -0.0218
O=C(CCSCCC(=O)NCc1ccco1)NCc1ccco1 | -0.212
COc1cc2c(cc1NC(=O)C(C)NCc1ccccc1)oc1ccccc12 (centres undefined) | 0.0909
CCN(CC)C(=O)CSc1nnc(-c2ccccc2)c(-c2ccccc2)n1 | -0.489
O=C(OC1CCN(c2ncc(C(F)(F)F)cc2Cl)CC1)c1ccc(Cl)cc1 | -0.0974
NNc1nc2ccc(F)cc2s1 | -0.467
Cc1ccc(-c2n[nH]c(=S)n2Cc2ccccc2)cc1 | -0.277
CCc1ccc(/C=C/C(=O)c2ccc(N3CCOCC3)cc2)cc1 | 0.286
CCOC(=O)C1=C(C)NC(C)=C(C(=O)OCC)C1c1ccc(Br)o1 | -0.356
CC(C)CC(=O)Nc1cccc2c1C(=O)N(c1ccccc1)C2=O | -3.2 (active)
OC1CCN(c2c3c(nc4cc(-c5ccc(Cl)cc5)nn24)CCC3)CC1 | -0.738
C/C(N)=C(/C#N)C(=O)CSc1nnc(COc2ccccc2Cl)o1 | 0.832
